# Bioassay records deposited in PubChem by National Center for Advancing Translational Sciences (NCATS).
# Only a selection was taken, and hits are over-represented in it overall.
# TDP1 inh = blocks human tyrosyl-DNA phosphodiesterase 1; recombinant TDP1, AlphaScreen DNA substrate cleavage; 350,000 compounds, 0.28% hits; Q9NUW8; AID 485290; Potency, µM (series often up to 130 µM), actives largely listed as inhibitors; further: nearly all actives have a fitted effect of over 40% in size
# Target sequence (Q9NUW8 whole entry, looked up): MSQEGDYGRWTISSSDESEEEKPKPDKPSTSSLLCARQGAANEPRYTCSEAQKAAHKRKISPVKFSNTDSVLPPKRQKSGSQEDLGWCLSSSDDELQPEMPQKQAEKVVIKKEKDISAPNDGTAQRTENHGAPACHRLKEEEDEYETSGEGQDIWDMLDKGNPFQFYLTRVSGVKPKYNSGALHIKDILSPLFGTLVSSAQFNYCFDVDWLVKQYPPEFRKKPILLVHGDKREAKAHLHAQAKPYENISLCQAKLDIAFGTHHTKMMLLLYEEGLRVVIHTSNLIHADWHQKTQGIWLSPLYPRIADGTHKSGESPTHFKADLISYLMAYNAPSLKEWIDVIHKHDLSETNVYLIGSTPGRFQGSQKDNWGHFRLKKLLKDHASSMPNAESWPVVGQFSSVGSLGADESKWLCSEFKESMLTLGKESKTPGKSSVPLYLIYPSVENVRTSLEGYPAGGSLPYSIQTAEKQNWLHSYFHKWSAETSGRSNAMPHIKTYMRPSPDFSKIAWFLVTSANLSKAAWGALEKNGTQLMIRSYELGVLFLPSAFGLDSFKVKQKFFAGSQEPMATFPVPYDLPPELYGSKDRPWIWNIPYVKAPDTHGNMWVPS
#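 Compounds were preincubated with Tdp1 (1 nM final) for 15 min at room temperature before substrate (15 nM final) started a 5 min reaction; beads (10 ug/ml final) were then added for 10 min before AlphaScreen detection.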
# JMJD2E inh = inhibitors of human JMJD2E histone demethylase; B2RXH2; JMJD2E catalytic domain, FDH-coupled NADH fluorescence (FDH is formaldehyde dehydrogenase); Potency, µM (doses to about 57.1 µM), actives largely listed as inhibitors; 230,000 compounds, 1.6% hits; active means well fitted inhibition curve with a large enough effect, not every such curve was filed as active; inconclusive means small, poorly fitted or top-dose-only effect, or another doubt; inactive means no such curve, though single readings can be large or run the other way; further: nearly all actives have a fitted effect of over 50% in size
# L3MBTL1 inh = blocks human L3MBTL1 | Potency, µM (series often up to 57.1 µM), hits mostly inhibitors | Q9Y468 | AlphaScreen L3MBTL1–H3K9me1 peptide binding | AID 485360 | 230,000 compounds, 0.66% hits; further: nearly all actives have a fitted effect of over 60% in size
#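 AlphaScreen proximity signal between nickel-chelate acceptor and streptavidin donor beads (final 10 ug/mL) reports binding of 50 nM L3MBTL1 to 75 nM biotin-H3 K9me1 peptide; complex incubated with compounds 30 min at room temperature; cefsulodin titration as control.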
# BLM inh = blocks DNA unwinding by human BLM helicase. P54132. recombinant BLM DNA unwinding, fluorescence dequenching. AID 2528. Potency, µM (doses to about 56.1 µM), usual class: inhibitors. 350,000 compounds, 0.2% hits; further: nearly all actives have a fitted effect of over 35% in size
# APEX1 inh = blocks human APE1 abasic DNA cleavage; P27695; Potency, µM (titrated, usually from 65.8 µM), actives largely listed as inhibitors; AID 2517; recombinant APE1, TAMRA/BHQ-2 abasic DNA cleavage fluorescence; 350,000 compounds, 0.35% hits; further: nearly all actives have a fitted effect of over 55% in size
#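 Quantitative HTS: incision of a TAMRA/BHQ-2 double-stranded substrate bearing a tetrahydrofuran abasic site by 0.75 nM APE1 raises fluorescence. Substrate 50 nM final, added after 15 min compound preincubation at room temperature; progress as third-minus-first kinetic read difference.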
# RECQ1 inh-1 = blocks DNA unwinding by human RECQ1; RECQ1 DNA unwinding, red fluorescence kinetic read; Potency, µM (highest dose often 57.3 µM), hits mostly inhibitors; 240,000 compounds, 0.54% hits; AID 2549; further: nearly all actives have a fitted effect of over 30% in size
#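 50 nM RECQ1T1 preincubated 15 min with compound in Tris pH 8.0 buffer with MgCl2, DTT, Tween-20 and 2.5 ug/ml poly(dI-dC); started with 200 nM TAMRA/BHQ-2 forked duplex and 2 mM ATP. Unwinding read as fluorescence (525/598 nm), two reads 2 h apart.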
# RECQ1 conf = confirmation of human RECQ1 helicase inhibitors. shares compounds with RECQ1 inh-1. RECQ1 helicase DNA unwinding, fluorescence. Potency, µM (titrated, usually from 229 µM), hits mostly inhibitors. 610 compounds, 28% hits; further: nearly all actives have a fitted effect of over 45% in size
# ADP FP counter = displaces ADP in a fluorescence polarization counter-screen for RECQ1 hits; shares compounds with RECQ1 inh-1; ADP fluorescence polarization displacement counterscreen; Potency, µM (top dose mostly 228 µM), usual class: inhibitors; 530 compounds, 27% hits; further: nearly all actives have a fitted effect of over 45% in size
# RECQ1 inh-2 = confirmation of human RECQ1 helicase inhibitors | shares compounds with RECQ1 inh-1 | recombinant RECQ1 DNA unwinding, red fluorescence | Potency, µM (top dose mostly 119 µM), usual class: inhibitors | 1,100 compounds, 15% hits | AID 504841; further: nearly all actives have a fitted effect of over 50% in size
# Numbers stand for hits; - = inactive; ? = inconclusive; . = no result shown; [ ] = dose if it differs, or a comment. Unless noted, the call rests on the fitted dose curve; in most records, active means well fitted curve in the direction sought with a large enough effect; inconclusive means small, poorly fitted or top-dose-only effect, or another doubt; inactive means no such curve, though single readings can be large; an effect the other way counts as inactive or inconclusive.
SMILES,TDP1 inh,JMJD2E inh,L3MBTL1 inh,BLM inh,APEX1 inh,RECQ1 inh-1,RECQ1 conf,ADP FP counter,RECQ1 inh-2
Cc1ccc(-c2cc(C(=O)O)c3cc(Br)ccc3n2)s1,.,.,.,-,-,.,.,.,.
CC(=O)n1cc([C@H]2C=C(C(=O)N3CCN(Cc4ccccc4)CC3)O[C@@H](OCCCCO)C2)c2ccccc21,-,?,-,-,-,-,.,.,.
CCOC(=O)N1CCc2c(sc3c2c(=O)n(-c2ccccc2)c(=O)n3CC(=O)Nc2ccc(OC)cc2OC)C1,-,.,.,-,.,.,.,.,.
O=C(CSc1nc2ccccc2c(=O)[nH]1)c1ccc(O)cc1O,-,?,-,-,-,-,.,.,.
Cc1cc2nc(CCl)cc(=O)n2[nH]1,?,?,.,-,-,-,.,.,.
CCN(Cc1ccccc1)C(=O)c1nc(-c2cccc(F)c2)n2c1CCCCC2,-,.,.,-,.,.,.,.,.
Cc1ccc(-n2nc(C)c3c(C)cc(=O)n(CC(=O)NC(C)c4ccccc4)c32)cc1 (stereo not given),-,.,.,-,.,.,.,.,.
Cc1cc2nc3ccc(=[N+](C)C)cc-3sc2cc1N,?,14.1µM,-,15.8µM,?,15.8µM,3.55µM,7.08µM,15.8µM
O=C(Nc1ccccc1)N1CCC(c2nc(-c3ccc(S(=O)(=O)N4CCOCC4)cc3)no2)CC1,-,-,-,-,-,-,-,-,.
Cc1cc(C)n(-c2nc3ccccc3nc2Nc2ccc(Cl)cc2Cl)n1,-[12.3 µM],.,.,-,.,.,.,.,.
COn1c(SCc2cccc(Cl)c2)nc2ccccc2c1=O,-,-,-,-,-,7.1µM,-,?,-
Cc1ccc(NC(=O)C2CCN(S(=O)(=O)c3ccc4c(c3)CCCN4C(=O)C3CCC3)CC2)cc1,-,.,.,-,.,.,.,.,.
O=C(Nc1nc(Nc2cc(F)cc(F)c2)nc(NC2CCCC2)n1)OCc1ccccc1,-,.,.,.,.,.,.,.,.
CNc1nc(-c2ccccc2C(F)(F)F)nc2ccccc12,-,-,.,-,-,?,.,.,.
Cc1ccccc1-c1cncnc1NCc1cccnc1,.,.,.,-,-,-,.,.,.
Cc1cc2nc(C)c(Cl)c(=O)n2[nH]1,-,?,.,-,-,?,.,.,-
O=C(O)CNC(=O)c1ccc([N+](=O)[O-])cc1,-,.,.,.,-,-,.,.,.
Cc1cccc(/C=C/C(=O)c2cc(Br)ccc(=O)c2O)c1,-,?,.,-,-,?,.,.,?
CCN(CC)c1ccc(/C=N/OCC(=O)Nc2cccc(C)c2)cc1,-,?,-,-,-,?,.,.,56µM
Cc1ccc(NC(=O)COC(=O)/C=C/c2ccc(Br)o2)cc1S(=O)(=O)N(C)C,-,-,-,-,?,-,.,.,.
Cc1ccc(OCC(=O)N/N=C/C=C/c2ccco2)cc1,-,-,?,-,-,8.9µM,?,?,.
COc1ccc(Nc2c3ccccc3nc3ccccc23)cc1,-,.,.,-,-,.,.,.,.
Cc1cc(NC(=O)C2CCCN(S(=O)(=O)c3cccc4nonc34)C2)ccc1Br (stereo not given),-,.,.,-,.,.,.,.,.
O=C(Oc1c(CN2CCOCC2)cc(Cl)c2cccnc12)c1ccc(F)cc1,-,-,?,-,-,-,.,.,.
O=C(CNC(=O)c1cccc(Cl)c1)OC(C(=O)Nc1cc(C(F)(F)F)ccc1Cl)c1ccccc1 (stereo not given),-,.,.,.,.,.,.,.,.
CCOc1ccc(/C=C/C(=O)c2cc(Br)ccc(=O)c2O)cc1,-,31.6µM,-,-,-,22.4µM,.,.,?
N/C(=N\OC(=O)c1cccs1)c1cccc([N+](=O)[O-])c1,-,-,-,-,-,44.7µM,.,.,-
O=C1/C(=C\c2cccc(O)c2O)SC(=S)N1Cc1ccccc1,.,.,-,-,-,.,.,.,.
